According to PubChem BioAssay AID1159580 (chemical genetic matrix, 2015):
The campaign covered roughly 5,500 compounds. About 2,000 (36%) were called active. About 18% were inconclusive and are not listed. The list shows a part of the results. Unmarked numbers belong to inactive results. Rule as the data show it: active = normalized growth mostly below about 0.91 (no sharp cut-off); inconclusive = no clear call, values can overlap the other calls; inactive = mostly above about 0.92.

Test: chemical genetic growth profiling, strain panel (AID 1159580);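 also: tested at 20 µM; growth read once vehicle control cultures reached saturation at 30 °C; 1 = growth at the plate median or of vehicle wells; lower values mean less growth of the strain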
Conditions: growth OD

O=c1oc2ccccc2c(O)c1Cc1c(O)c2ccccc2oc1=O
normalized growth (S. cerevisiae deletion strains, locus YJR066W, strain TOR1, stronger effect = lower value): 0.859 | normalized growth (S. cerevisiae deletion strains, locus YKL009W, strain mrt4, stronger effect = lower value): 0.944 | normalized growth (S. cerevisiae deletion strains, locus YKL068W, stronger effect = lower value): 0.959 | normalized growth (S. cerevisiae deletion strains, locus YKL085W, strain MDH1 (second series), stronger effect = lower value): 0.923 (active) | normalized growth (S. cerevisiae deletion strains, locus YKL085W, strain MDH1, stronger effect = lower value): 0.923 (active) | normalized growth (S. cerevisiae deletion strains, locus YKL160W, strain elf1, stronger effect = lower value): 1.01 | normalized growth (S. cerevisiae deletion strains, locus YKR001C, strain vps1, stronger effect = lower value): 0.962 | normalized growth (S. cerevisiae deletion strains, locus YKR026C, strain gcn3, stronger effect = lower value): 1.02 | normalized growth (S. cerevisiae deletion strains, locus YKR091W, strain srl3, stronger effect = lower value): 0.999 | normalized growth (S. cerevisiae deletion strains, locus YLL001W, strain dnm1, stronger effect = lower value): 1.03 | normalized growth (S. cerevisiae deletion strains, locus YLL026W, stronger effect = lower value): 0.996 | normalized growth (S. cerevisiae deletion strains, locus YLL041C, strain sdh2, stronger effect = lower value): 0.987 | normalized growth (S. cerevisiae deletion strains, locus YLR027C, strain aat2, stronger effect = lower value): 0.992 | normalized growth (S. cerevisiae deletion strains, locus YLR039C, strain RIC1, stronger effect = lower value): 1.01 | normalized growth (S. cerevisiae deletion strains, locus YLR058C, strain SHM2, stronger effect = lower value): 1 | normalized growth (S. cerevisiae deletion strains, locus YLR102C, strain apc9, stronger effect = lower value): 0.964 | normalized growth (S. cerevisiae deletion strains, locus YLR113W, strain HOG1, stronger effect = lower value): 0.965 | normalized growth (S. cerevisiae deletion strains, locus YLR221C, strain rsa3, stronger effect = lower value): 0.994 | normalized growth (S. cerevisiae deletion strains, locus YLR258W, strain gsy2, stronger effect = lower value): 1 | normalized growth (S. cerevisiae deletion strains, locus YLR262C, strain YPT6 (second series), stronger effect = lower value): 0.975 | normalized growth (S. cerevisiae deletion strains, locus YLR262C, strain YPT6, stronger effect = lower value): 1.01 | normalized growth (S. cerevisiae deletion strains, locus YLR268W, strain sec22, stronger effect = lower value): 1 | normalized growth (S. cerevisiae deletion strains, locus YLR320W, strain mms22, stronger effect = lower value): 0.989 | normalized growth (S. cerevisiae deletion strains, locus YLR330W, strain CHS5, stronger effect = lower value): 0.993 | normalized growth (S. cerevisiae deletion strains, locus YLR342W, strain FKS1 (second series), stronger effect = lower value): 1.03 | normalized growth (S. cerevisiae deletion strains, locus YLR342W, strain FKS1, stronger effect = lower value): 1 | normalized growth (S. cerevisiae deletion strains, locus YLR357W, strain rsc2, stronger effect = lower value): 1.01 | normalized growth (S. cerevisiae deletion strains, locus YLR370C, strain arc18, stronger effect = lower value): 1 | normalized growth (S. cerevisiae deletion strains, locus YLR371W, strain rom2, stronger effect = lower value): 0.968 | normalized growth (S. cerevisiae deletion strains, locus YLR384C, strain iki3, stronger effect = lower value): 1 | normalized growth (S. cerevisiae deletion strains, locus YLR418C, strain cdc73, stronger effect = lower value): 0.948 | normalized growth (S. cerevisiae deletion strains, locus YML016C, strain PPZ1, stronger effect = lower value): 1 | normalized growth (S. cerevisiae deletion strains, locus YML032C, strain rad52, stronger effect = lower value): 0.986 | normalized growth (S. cerevisiae deletion strains, locus YML120C, strain ndi1, stronger effect = lower value): 1.02 | normalized growth (S. cerevisiae deletion strains, locus YML124C, strain tub3, stronger effect = lower value): 0.961 | normalized growth (S. cerevisiae deletion strains, locus YMR058W, strain fet3, stronger effect = lower value): 1 | normalized growth (S. cerevisiae deletion strains, locus YMR078C, strain ctf18, stronger effect = lower value): 0.958 | normalized growth (S. cerevisiae deletion strains, locus YMR125W, strain sto1, stronger effect = lower value): 1.02 | normalized growth (S. cerevisiae deletion strains, locus YMR129W, stronger effect = lower value): 1.01 | normalized growth (S. cerevisiae deletion strains, locus YMR205C, strain PFK2, stronger effect = lower value): 1 | normalized growth (S. cerevisiae deletion strains, locus YMR223W, strain ubp8, stronger effect = lower value): 0.953 | normalized growth (S. cerevisiae deletion strains, locus YMR231W, strain pep5, stronger effect = lower value): 1 | normalized growth (S. cerevisiae deletion strains, locus YMR307W, strain GAS1, stronger effect = lower value): 0.947 | normalized growth (S. cerevisiae deletion strains, locus YNL067W, strain RPL9B, stronger effect = lower value): 0.987 | normalized growth (S. cerevisiae deletion strains, locus YNL071W, strain lat1, stronger effect = lower value): 1.02 | normalized growth (S. cerevisiae deletion strains, locus YNL128W, strain TEP1, stronger effect = lower value): 0.998 | normalized growth (S. cerevisiae deletion strains, locus YNL153C, strain GIM3, stronger effect = lower value): 1 | normalized growth (S. cerevisiae deletion strains, locus YNL183C, strain NPR1, stronger effect = lower value): 0.949 | normalized growth (S. cerevisiae deletion strains, locus YNL209W, strain ssb2, stronger effect = lower value): 0.999 | normalized growth (S. cerevisiae deletion strains, locus YNL233W, strain BNI4, stronger effect = lower value): 1 | normalized growth (S. cerevisiae deletion strains, locus YNL248C, strain rpa49, stronger effect = lower value): 1.05 | normalized growth (S. cerevisiae deletion strains, locus YNL250W, strain rad50, stronger effect = lower value): 0.958 | normalized growth (S. cerevisiae deletion strains, locus YNL271C, strain bni1, stronger effect = lower value): 0.942 | normalized growth (S. cerevisiae deletion strains, locus YNL298W, strain CLA4, stronger effect = lower value): 0.932 | normalized growth (S. cerevisiae deletion strains, locus YNL307C, strain MCK1, stronger effect = lower value): 0.973 | normalized growth (S. cerevisiae deletion strains, locus YNL322C, strain KRE1 (second series), stronger effect = lower value): 0.98 | normalized growth (S. cerevisiae deletion strains, locus YNL322C, strain KRE1, stronger effect = lower value): 0.987 | normalized growth (S. cerevisiae deletion strains, locus YNR049C, strain mso1, stronger effect = lower value): 0.996 | normalized growth (S. cerevisiae deletion strains, locus YNR052C, strain pop2, stronger effect = lower value): 0.97 | normalized growth (S. cerevisiae deletion strains, locus YOL012C, strain htz1): 1.21 | normalized growth (S. cerevisiae deletion strains, locus YOL147C, strain pex11, stronger effect = lower value): 0.961 | normalized growth (S. cerevisiae deletion strains, locus YOR001W, strain rrp6, stronger effect = lower value): 0.997 | normalized growth (S. cerevisiae deletion strains, locus YOR061W, strain CKA2, stronger effect = lower value): 1 | normalized growth (S. cerevisiae deletion strains, locus YOR069W, strain VPS5, stronger effect = lower value): 0.99 | normalized growth (S. cerevisiae deletion strains, locus YOR070C, strain gyp1, stronger effect = lower value): 1 | normalized growth (S. cerevisiae deletion strains, locus YOR080W, strain dia2, stronger effect = lower value): 1 | normalized growth (S. cerevisiae deletion strains, locus YOR083W, strain WHI5, stronger effect = lower value): 0.968 | normalized growth (S. cerevisiae deletion strains, locus YOR106W, strain vam3, stronger effect = lower value): 1.04 | normalized growth (S. cerevisiae deletion strains, locus YOR136W, strain idh2, stronger effect = lower value): 0.988 | normalized growth (S. cerevisiae deletion strains, locus YOR144C, strain elg1, stronger effect = lower value): 0.968 | normalized growth (S. cerevisiae deletion strains, locus YOR184W, strain ser1, stronger effect = lower value): 0.978 | normalized growth (S. cerevisiae deletion strains, locus YOR231W, strain MKK1, stronger effect = lower value): 0.954 | normalized growth (S. cerevisiae deletion strains, locus YOR265W, strain rbl2, stronger effect = lower value): 1 | normalized growth (S. cerevisiae deletion strains, locus YOR270C, strain vph1, stronger effect = lower value): 1.06 | normalized growth (S. cerevisiae deletion strains, locus YOR290C, strain snf2, stronger effect = lower value): 1.01 | normalized growth (S. cerevisiae deletion strains, locus YOR316C, strain cot1, stronger effect = lower value): 0.968 | normalized growth (S. cerevisiae deletion strains, locus YPL051W, strain arl3, stronger effect = lower value): 1 | normalized growth (S. cerevisiae deletion strains, locus YPL078C, strain atp4, stronger effect = lower value): 1.02 | normalized growth (S. cerevisiae deletion strains, locus YPL106C, strain sse1, stronger effect = lower value): 0.952 | normalized growth (S. cerevisiae deletion strains, locus YPL240C, strain hsp82, stronger effect = lower value): 0.997 | normalized growth (S. cerevisiae deletion strains, locus YPL241C, strain CIN2, stronger effect = lower value): 0.987 | normalized growth (S. cerevisiae deletion strains, locus YPL256C, strain CLN2, stronger effect = lower value): 0.914 | normalized growth (S. cerevisiae deletion strains, locus YPR119W, strain clb2, stronger effect = lower value): 0.966 | normalized growth (S. cerevisiae deletion strains, locus YPR141C, strain kar3, stronger effect = lower value): 0.948 | normalized growth (S. cerevisiae deletion strains, locus YPR163C, strain tif3, stronger effect = lower value): 0.958 | normalized growth (S. cerevisiae deletion strains, locus YPR167C, strain met16, stronger effect = lower value): 0.958 | normalized growth (S. cerevisiae deletion strains, strain wtn01, stronger effect = lower value): 0.978 | normalized growth (S. cerevisiae strains, strain wild type, stronger effect = lower value): 0.998
